This passage reports Inhibition results from ChEMBL document CHEMBL4296182, “CO-ADD screening of NIH NCI Diversity Set V”.

Where “and” joins values, the source holds several entries; their conditions need not be identical. Equal entries are not always repeated. For some assays here: Results with a measured potency or affinity are listed apart.

One test has as its system Staphylococcus aureus. The experiment in a line: Antibacterial activity against Staphylococcus aureus MRSA ATCC 43300 (CO-ADD:GP_020); MIC in CAMBH media using NBS plates, by Resazurin F(560/590). The settings on record: Concentration 20 uM, ASSAY_TEST Inhibition of Bacterial Growth, detection method Resazurin, Fluorescence (ex560/em590), MEDIA CAMHB, plate type 384well, CORNING #3640, time 18 hr. It is filed as functional. For orientation: The colour change of resazurin is a common sign of viable cells or microbes.

The test system of another test is Acinetobacter baumannii. The experiment in a line: Antibacterial activity against Acinetobacter baumannii ATCC 19606 (CO-ADD:GN_034); MIC in CAMBH media using NBS plates, by Resazurin F(560/590). It counts as functional. The settings on record: Concentration 20 uM, ASSAY_TEST Inhibition of Bacterial Growth, detection method Resazurin, Fluorescence (ex560/em590), MEDIA CAMHB, plate type 384well, CORNING #3640, time 18 hr.

In the next test the test system is Escherichia coli. Description: Antibacterial activity against Escherichia coli ATCC 25922 (CO-ADD:GN_001); MIC in CAMBH media using NBS plates, by Resazurin F(560/590). It counts as functional. The settings on record: Concentration 20 uM, ASSAY_TEST Inhibition of Bacterial Growth, detection method Resazurin, Fluorescence (ex560/em590), MEDIA CAMHB, plate type 384well, CORNING #3640, time 18 hr.

The next test has as its system Klebsiella pneumoniae. The settings on record: Concentration 20 uM, ASSAY_TEST Inhibition of Bacterial Growth, detection method Absorption (OD600), MEDIA CAMHB, plate type 384well, NBS, CORNING #3640, time 18 hr.
In a further test the test system is Candida albicans. The settings on record: 20 µM.
The subject of another test is Cryptococcus neoformans. The settings on record: Concentration 20 uM, ASSAY_TEST Inhibition of Fungal Growth, detection method Resazurin, Absorption (OD600-OD570), plate type 384well, NBS, CORNING #3640.

With `COC(=O)C1(C(=O)OC)C2C(=O)C3C(C21)C3(C(=O)OC(C)(C)C)C(=O)OC(C)(C)C` (centres undefined), the Inhibition – broadly, the drop in the measured response relative to a control, in per cent – was 5.34% in the test on Staphylococcus aureus; -10.49% in the test with Acinetobacter baumannii; 12.49% in the test on Escherichia coli; 9.29% in the test with Klebsiella pneumoniae; 0.63% in the test with Candida albicans; -1.86% in the test on Cryptococcus neoformans.
Regarding `c1ccc(-c2nc3ccccc3s2)nc1`, the Inhibition with Staphylococcus aureus was 11.77%; in the test on Acinetobacter baumannii, -14.54%; in the test with Escherichia coli, 6.85%; in the test on Klebsiella pneumoniae, 18.93%; with Candida albicans, 0.91%; in the test with Cryptococcus neoformans it was -15.52%.
Take `Nc1o[nH]c(=O)c1C1CCCCC1`: the Inhibition is 7.44% in the test on Staphylococcus aureus; -3.3% in the test with Acinetobacter baumannii; 16.54% in the test on Escherichia coli; 10.69% in the test with Klebsiella pneumoniae; 1.7% with Candida albicans; -0.63% with Cryptococcus neoformans.
Turning to `Nc1ccccc1SC1CC(=O)N(c2ccc(Cl)c(Cl)c2)C1=O` (centres undefined), the Inhibition with Staphylococcus aureus is 1.48%; in the test with Acinetobacter baumannii, 12.22%; in the test with Escherichia coli, 0.8%; in the test with Klebsiella pneumoniae it was 8.81%; in the test on Candida albicans it was 8.62%; in the test on Cryptococcus neoformans, -1.72%.
`Cc1ccc(NC(=O)N2CCN(C)CC2)cc1NC(=O)N1CCN(C)CC1`: the Inhibition in the test with Staphylococcus aureus is 2.62%; in the test with Acinetobacter baumannii, 1.03%; with Escherichia coli, -22.66%; with Klebsiella pneumoniae, 4.06%; with Candida albicans, 0.95%; in the test on Cryptococcus neoformans, 29.46%.
Take `COc1ccc2[nH]c(-c3ccccc3)cc2c1`: the Inhibition with Staphylococcus aureus was 9.9%; in the test with Acinetobacter baumannii it was 3.58%; in the test on Escherichia coli it was 0.95%; in the test with Klebsiella pneumoniae, 16.65%; in the test with Candida albicans, 6.65%; in the test on Cryptococcus neoformans, -9.39%.
As for `N#CC1C(=O)NC(=O)C(C#N)C12CCCC(C(F)(F)F)C2` (centres undefined), the Inhibition in the test on Staphylococcus aureus is 7.59%; with Acinetobacter baumannii it was 8.61%; with Escherichia coli, -6.62%; with Klebsiella pneumoniae, 4.19%; with Candida albicans, 1.89%; in the test with Cryptococcus neoformans, -0.69%.
Consider `C1=Cc2ccccc2Nc2ccccc21` [IMINOSTILBENE], for which the Inhibition with Staphylococcus aureus is -1.85%; in the test on Acinetobacter baumannii, -14.24%; in the test with Escherichia coli, 12.01%; in the test with Klebsiella pneumoniae it was 3.59%; with Candida albicans, 3.51%; in the test on Cryptococcus neoformans, -15.72%.
For the compound `O=C(Nc1ccc(O)c(C(=O)O)c1)Oc1ccccc1`, the Inhibition with Staphylococcus aureus was 5.63%; in the test on Acinetobacter baumannii, 12.9%; with Escherichia coli, -6.34%; with Klebsiella pneumoniae, 11.35%; in the test on Candida albicans, 5.9%; in the test on Cryptococcus neoformans, -2.46%.
In the case of `CCC1=C(c2ccc(OC)cc2)CCC(C(=O)O)C1C` (centres undefined), the Inhibition is 20.78% in the test with Staphylococcus aureus; 6.76% in the test with Acinetobacter baumannii; -4.91% in the test on Escherichia coli; 12.8% in the test on Klebsiella pneumoniae; 12.4% in the test with Candida albicans; -6.31% in the test with Cryptococcus neoformans.
`Clc1nc2nc3n(c2nc1Cl)CCC3`: the Inhibition is 9.08% in the test with Staphylococcus aureus; 6.51% in the test on Acinetobacter baumannii; 0.57% in the test on Escherichia coli; 2.17% with Klebsiella pneumoniae; 3.01% in the test on Candida albicans; -9.39% in the test with Cryptococcus neoformans.
With `OC(COc1cccc2ccccc12)CN1CCN(c2ccc(Cl)cc2)CC1` (centres undefined), the Inhibition in the test with Staphylococcus aureus (18 h, 20 µM) was 7.27% and -7.63%; with Acinetobacter baumannii (18 h, 20 µM), 6.27% and 10.91%; in the test with Klebsiella pneumoniae (20 µM) it was 26.3% and 15.3%; in the test on Candida albicans, 1.46% and -1.63%; in the test on Cryptococcus neoformans (20 µM), -9.84% and -9.74%.
In the case of `NC(=O)C1=C(N)c2ccccc2C1c1ccccc1` (centres undefined), the Inhibition in the test with Staphylococcus aureus was -22.4%; in the test on Acinetobacter baumannii, 2.22%; in the test with Escherichia coli, -18.86%; in the test on Klebsiella pneumoniae, 1.18%; with Candida albicans it was 4.94%; in the test with Cryptococcus neoformans it was 28.25%.
`CC(=O)OCCn1c2nc(=O)[nH]c(=O)c-2nc2cc(C)c(C)cc21`: the Inhibition in the test on Staphylococcus aureus was -0.64%; in the test with Acinetobacter baumannii, -11.64%; in the test with Escherichia coli, 4.08%; with Klebsiella pneumoniae, 3.5%; in the test on Candida albicans, -0.26%; in the test on Cryptococcus neoformans it was -7.97%.
As for `CC(C)(C)c1ccc(OC(=O)c2ccccc2)cc1`, the Inhibition is -7.46% with Staphylococcus aureus; 6.71% with Acinetobacter baumannii; 7.42% in the test with Escherichia coli; 8.33% with Klebsiella pneumoniae; 9.75% in the test on Candida albicans; -15.41% with Cryptococcus neoformans.
For `N=C1OC(c2ccccc2)C(O)=C1O` (centres undefined), the Inhibition in the test with Staphylococcus aureus is 0.33%; with Acinetobacter baumannii, -10.5%; with Escherichia coli, 6.34%; with Klebsiella pneumoniae, 8.48%; with Candida albicans, 7.04%; in the test with Cryptococcus neoformans it was -2.61%.
As for `c1ccc(-n2ncc3cccnc32)cc1`, the Inhibition was 6.65% with Staphylococcus aureus; -2.45% in the test with Acinetobacter baumannii; 7.04% in the test on Escherichia coli; 9.31% with Klebsiella pneumoniae; -0.36% in the test on Candida albicans; -9.65% in the test with Cryptococcus neoformans.
For the compound `O=C(/C=C\c1ccc2ccccc2n1)c1cc(Cl)ccc1O`, the Inhibition is -11.69% in the test with Staphylococcus aureus; -4.27% in the test with Acinetobacter baumannii; -19.12% in the test with Escherichia coli; 3.11% in the test on Klebsiella pneumoniae; 16.4% with Candida albicans; -1.96% in the test on Cryptococcus neoformans.
`CCC(CC)NCCOC(=O)c1ccc([N+](=O)[O-])cc1`: the Inhibition in the test on Staphylococcus aureus is -1.24%; in the test on Acinetobacter baumannii it was -9.59%; with Escherichia coli it was 5.41%; in the test with Klebsiella pneumoniae it was 5.67%; with Candida albicans, 0.5%; in the test with Cryptococcus neoformans, -8.44%.
Consider `O=C(Nc1ccccc1)Nc1ccccn1`, for which the Inhibition in the test with Staphylococcus aureus is 15.92%; in the test on Acinetobacter baumannii, -11.25%; in the test on Escherichia coli it was 6.37%; in the test with Klebsiella pneumoniae, 12.38%; in the test with Candida albicans, 3.3%; in the test with Cryptococcus neoformans, -4.64%.
With `Nc1ccc(C(=O)Nc2ccc(NC(=O)c3ccco3)c(O)c2)cc1`, the Inhibition was 1% in the test on Staphylococcus aureus; 0.24% in the test with Acinetobacter baumannii; 0.6% with Escherichia coli; 17.4% in the test with Klebsiella pneumoniae; 3.85% with Candida albicans; -8.99% in the test with Cryptococcus neoformans.
Consider `O=C(CC1(O)CCCCC1)OC1CCCC1`, for which the Inhibition in the test with Staphylococcus aureus is -23.97%; with Acinetobacter baumannii it was 3.29%; with Escherichia coli, -15.82%; with Klebsiella pneumoniae it was -7.74%; in the test with Candida albicans, 2.66%; in the test with Cryptococcus neoformans, 30.45%.
On to `CCc1nc(N)nc(N)c1-c1ccc(N(C)Cc2ccccc2)c([N+](=O)[O-])c1`, for which the Inhibition in the test with Staphylococcus aureus is -14.23%; in the test on Acinetobacter baumannii it was -5.52%; in the test with Escherichia coli it was 6.75%; in the test on Klebsiella pneumoniae it was 5.93%; in the test on Candida albicans it was 0.08%; in the test on Cryptococcus neoformans, -8.19%.
Regarding `CC(C)(C)n1nc(C2CC2)cc1NC(=O)Nc1ccccc1`, the Inhibition was 5.22% with Staphylococcus aureus; -11.36% in the test with Acinetobacter baumannii; 8.62% in the test on Escherichia coli; 7.92% with Klebsiella pneumoniae; 1.47% with Candida albicans; -6.02% in the test on Cryptococcus neoformans.
For the compound `Clc1ccccc1/C=C/c1ccnc2ccccc12`, the Inhibition in the test on Staphylococcus aureus was 12.2%; in the test with Acinetobacter baumannii, 3.17%; in the test on Escherichia coli it was 1.57%; with Klebsiella pneumoniae it was 12.59%; in the test with Candida albicans it was 30.4%; with Cryptococcus neoformans, -3.47%.
